In PubChem BioAssay (NCATS):
Inconclusive results are not listed. Activity calls are given as the source filed them. Calls follow the shape of the dose curve; as a rule, active = well fitted inhibition curve with a large enough effect; inconclusive = small, poorly fitted or top-dose-only effect; inactive = flat fitted curve, though single readings scatter.

What was measured:
PC49 = test: qHTS profiling for inhibitors of Plasmodium falciparum proliferation (AID 504749);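 also: 0% = DMSO vehicle and full inhibition = artemisinin control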; details: P. falciparum in erythrocytes, SYBR Green DNA, 72 h; series mostly up to 28.7 µM
Procedure, shortened: (§1)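 Readout was DNA-dye fluorescence from lysed cultures, ex 485/em 535 nm. Parasitized red cells had grown 72 h with compound; data scaled between 0.29 uM artemisinin and DMSO wells and corrected using vehicle-only plates.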

SC27B = test: as above; details: P. falciparum in erythrocytes, SYBR Green DNA, 72 h; series mostly up to 28.7 µM
Procedure, shortened: as §1

TAB109 = test: as above; details: P. falciparum in erythrocytes, SYBR Green DNA, 72 h; series mostly up to 28.7 µM
Procedure, shortened: as §1

TAB113 = test: as above; details: P. falciparum in erythrocytes, SYBR Green DNA, 72 h; series mostly up to 28.7 µM
Procedure, shortened: as §1

TAB165 = test: as above; details: P. falciparum in erythrocytes, SYBR Green DNA, 72 h; series mostly up to 28.7 µM
Procedure, shortened: as §1

W2 = test: as above; details: P. falciparum in erythrocytes, SYBR Green DNA, 72 h; series mostly up to 28.7 µM
Procedure, shortened: as §1

CRL-7250 = normal cell line; test: Cytotoxic Profiling of Annotated Libraries Using Quantitative High-Throughput Screening (AID 1296008); details: Five cell lines viability, CellTiter-Glo ATP luminescence, 48-72 h; active compounds read low; as to max response: % is scaled to controls: 0 for no effect and ±100 for the full control effect
Procedure, shortened: (§2)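 Cells exposed to compounds for 48 or 72 hr at 37 degrees Celsius. Viability read as ATP-coupled luminescence with CellTiter-Glo after 10 min at room temperature.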

HEK293 = test: as above; details: Five cell lines viability, CellTiter-Glo ATP luminescence, 48-72 h; active compounds read low
Procedure, shortened: as §2

HaCat [1] = test: as above; details: Five cell lines viability, CellTiter-Glo ATP luminescence, 48-72 h; active compounds read low
Procedure, shortened: as §2

KB-3-1 = test: as above; details: Five cell lines viability, CellTiter-Glo ATP luminescence, 48-72 h, active compounds read low
Procedure, shortened: as §2

NIH3T3 = test: as above; details: Five cell lines viability, CellTiter-Glo ATP luminescence, 48-72 h; active compounds read low
Procedure, shortened: as §2

HACAT [2] = test: qHTS assay to identify novel small-molecules to repurpose for Merkel cell carcinoma treatment (AID 1296009); details: MCC and control cell lines, CellTiter-Glo viability, 72 h; at 44.8 µM (top of the series) unless noted
Procedure, shortened: (§3)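 Cells were incubated with compound for 72 hr at 37 degree celsius before CellTiter-Glo addition. Luminescence was normalized with no-cell wells as full cytotoxicity and DMSO as baseline.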

MCC-13 = test: as above; details: MCC and control cell lines, CellTiter-Glo viability, 72 h; series mostly up to 46 µM
Procedure, shortened: as §3

MCC-26 = test: as above; details: MCC and control cell lines, CellTiter-Glo viability, 72 h; series mostly up to 46 µM
Procedure, shortened: as §3

MKL-1 = test: as above; details: MCC and control cell lines, CellTiter-Glo viability, 72 h; series mostly up to 46 µM
Procedure, shortened: as §3

MKL-2 = test: as above; details: MCC and control cell lines, CellTiter-Glo viability, 72 h; series mostly up to 46 µM
Procedure, shortened: as §3

UISO = test: as above; details: MCC and control cell lines, CellTiter-Glo viability, 72 h; series mostly up to 46 µM
Procedure, shortened: as §3

WaGa = test: as above; details: MCC and control cell lines, CellTiter-Glo viability, 72 h; series mostly up to 46 µM
Procedure, shortened: as §3

HEK293T = test: as above; details: MCC and control cell lines, CellTiter-Glo viability, 72 h; at 44.8 µM (top of the series) unless noted
Procedure, shortened: as §3
Also: nearly all actives have a fitted effect of over 60% in size.

Cc1ccc(S(=O)(=O)NC(=O)NC2CCCCCCC2)cc1
inactive: Potency (PC49) | Potency (SC27B) | Potency (TAB109) | Potency (TAB113) | Potency (TAB165) | Potency (W2) | max response (CRL-7250) -5.06% | max response (HEK293) 4.09% | outcome (HaCat [1]) | max response (KB-3-1) 0.148% | max response (NIH3T3) 3.55% | outcome (HACAT [2]) | outcome (MCC-13) | outcome (MCC-26) | outcome (MKL-1) | outcome (MKL-2) | outcome (UISO) | outcome (WaGa)

Cc1cc(-n2nc3ccc(Cl)cc3n2)c(O)c(C(C)(C)C)c1
inactive: Potency (PC49) | Potency (SC27B) | Potency (W2) | max response (CRL-7250) -3.44% | max response (HEK293) 4.97% | outcome (HaCat [1]) | max response (KB-3-1) 6.34% | max response (NIH3T3) 3.2% | outcome (HACAT [2]) | outcome (MCC-13) | outcome (MCC-26) | outcome (MKL-1) | outcome (MKL-2) | outcome (UISO) | outcome (WaGa)

CC(=O)Nc1cccc(O)c1
inactive: Potency (PC49) | Potency (SC27B) | Potency (TAB109) | Potency (TAB113) | Potency (TAB165) | Potency (W2) | max response (CRL-7250) -4.66% | max response (HEK293) 4.09% | outcome (HaCat [1]) | max response (KB-3-1) 0.376% | max response (NIH3T3) 0.534% | outcome (HACAT [2]) | outcome (MCC-13) | outcome (MCC-26) | outcome (MKL-1) | outcome (MKL-2) | outcome (UISO) | outcome (WaGa)

CCOC(=O)[C@H](CCc1ccccc1)N[C@@H](C)C(=O)N1Cc2cc(OC)c(OC)cc2C[C@H]1C(=O)O
inactive: outcome (CRL-7250) | outcome (HEK293) | max response (HaCat [1]) 2.61% | max response (KB-3-1) -3.37% | max response (NIH3T3) 2.92% | outcome (HEK293T) | outcome (MCC-13) | outcome (MCC-26) | outcome (MKL-1) | outcome (MKL-2) | outcome (UISO) | outcome (WaGa)

O=C1CC[C@@H](C(=O)O)N1
inactive: Potency (PC49) | Potency (SC27B) | Potency (TAB109) | Potency (TAB113) | Potency (TAB165) | max response (CRL-7250) 1.58% | outcome (HEK293) | max response (HaCat [1]) 4.13% | max response (KB-3-1) 18.1% | max response (NIH3T3) 0.792% | outcome (HEK293T) | outcome (MCC-13) | outcome (MCC-26) | outcome (MKL-1) | outcome (MKL-2) | outcome (UISO) | outcome (WaGa)

NCc1ccc(S(N)(=O)=O)cc1
inactive: Potency (PC49) | Potency (SC27B) | Potency (TAB109) | max response (CRL-7250) -8.65% | outcome (HEK293) | max response (HaCat [1]) -6.18% | max response (KB-3-1) -7.46% | max response (NIH3T3) 1.15% | outcome (HEK293T) | outcome (MCC-13) | outcome (MCC-26) | outcome (MKL-1) | outcome (MKL-2) | outcome (UISO) | outcome (WaGa)

COC(=O)c1ccccc1C(=O)c1ccc(OCCN2CCCCC2)cc1
inactive: Potency (PC49) | Potency (SC27B) | Potency (TAB109) | Potency (TAB113) | Potency (TAB165) | max response (CRL-7250) -2.25% | outcome (HEK293) | max response (HaCat [1]) -0.875% | max response (KB-3-1) -16% | max response (NIH3T3) -3.51% | outcome (HEK293T) | outcome (MCC-13) | outcome (MCC-26) | outcome (MKL-1) | outcome (MKL-2) | outcome (UISO) | outcome (WaGa)
